Compound activity: PubChem, several laboratories
NOD2 RIPK2 PPI = NOD2-RIPK2 binding disruptors in cells, primary screen, fluorescence, CHO cells, BLA complementation. Receptor-interacting serine/threonine-protein kinase 2 (Homo sapiens), O43353. CCF4 ratio. inhibition, % at 4.98 µM. hit rate 0.38% among 360,000. AID 624267, 2012; in the data active = inhibition above about 21%;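 note: 0% = vehicle only and 100% = reference blocker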
Myeloid diff MLP = induction of myeloid progenitor differentiation, primary screen, cell-based, flow cytometry, MLPCN library; calls only at 10 µM; hit rate 1% among 360,000; ER-HoxA9 myeloid progenitors, lysozyme-GFP differentiation;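 active = normalized GFP-positive differentiation at or above the plate's own cutoff, the solvent-only control mean plus 3 SD; inconclusive = no clear call, values can overlap the other calls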;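 note: cells exposed to compound for four days before flow analysis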
TLR4 MyD88 comp = inhibitors of TLR4-MyD88 association in cells, primary screen, cell-based, HeLa CL3-4, BLA complementation, FRET ratio. inhibition, % at 8.4 µM. hit rate 0.18% among 200,000. HeLa CL3-4 TLR4/MyD88 BLA complementation. Toll-like receptor 4 (Homo sapiens) + Myeloid differentiation primary response protein …; in the data active = inhibition above about 25%;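 note: 0% = vehicle and 100% = reference inhibitor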
ABCB6 inh MLPCN = ABCB6 transporter inhibitors, primary screen, K562-ABCB6 cells, flow cytometry, MLPCN library. ATP-binding cassette sub-family B member 6 (Homo sapiens), Q9NP58. hit rate 0.19% among 360,000. fluorescence ratio to DMSO, % at 10 µM. K562-ABCB6 porphyrin accumulation, 1 h; hits give low values. AID 602162, 2011;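 active = fluorescence ratio to DMSO below 75%, the collection mean minus 3 SD; inconclusive = too few cells collected in the well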;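 note: signal is porphyrin accumulated inside mitochondria; 100% equals median channel fluorescence of DMSO control wells; lower ratio means ABCB6 inhibition with less porphyrin fluorescence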
TLR9-MyD88 inh = inhibitors of TLR9-MyD88 association in cells, primary screen, cell-based, CHO, BLA complementation, fluorescence; CCF4 FRET ratio; inhibition, % at 4.98 µM; hit rate 0.21% among 340,000;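 active = inhibition above the mean over all tested compounds plus 3 SD, cut at about 21% in these data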;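 note: 0% = DMSO only wells and 100% = clavulanate BLA inhibitor control wells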
Myeloid diff = inducers of myeloid progenitor differentiation, confirmation, cell-based, GFP/Mac1 flow cytometry, cherry pick 01 | shares compounds with Myeloid diff MLP | ER-HoxA9 myeloid progenitors, GFP/Mac1 double-positive flow | calls only | hit rate 2% among 2,300 | AID 651706, 2012;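 active = share of green or green-and-red cells above 9 and 9% in run 1 or 4 and 3% in run 2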
GFP autofluor = compound fluorescence in myeloid differentiation counter-screen; shares compounds with Myeloid diff MLP; ER-HoxA9 myeloid progenitors, no estrogen, GFP autofluorescence flow cytometry; vehicle wells 0%, positive control 100%; fluorescence response, % (no concentration beside the values); hit rate 7.4% among 2,300; AID 651707;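 active = over 5% cells positive for green fluorescent reporter, or over 2% positive for both it and APC stain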;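 note: range taken on the double positive population between DMSO and positive control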
NOD2-RIPK2 conf = NOD2-RIPK2 binding disruptors, retest, confirmation, fluorescence, CHO cells, BLA complementation, triplicate; hit rate 70% among 1,200; CCF4 FRET; inhibition, % at 4.98 µM; shares compounds with NOD2 RIPK2 PPI;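 active = mean inhibition across replicates above a set limit taken from the earlier primary screen, cut at about 21% in these data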;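 note: 0% = DMSO-only wells and the high end = clavulanate BLA-blocked wells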
NOD2 BLA counter = counter-screen for NOD2-RIPK2 interaction inhibitors: BLA reporter; AID 624371; hit rate 57% among 1,200; CHO BLA reporter, CCF4 FRET ratio, counterscreen; shares compounds with NOD2 RIPK2 PPI; inhibition, % at 4.98 µM;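 active = mean inhibition above the low-control mean inhibition plus three low-control SD, cut at about 11% in these data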;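 note: 0% = DMSO only wells and 100% = clavulanate high control wells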
Numbers without * were called inactive; i = inactive; ? = inconclusive; / = not tested or not shown; + = active, no number. Compounds with a hit are over-represented: about 1.7% of the library has one in this group of screens.

SMILES	NOD2 RIPK2 PPI	Myeloid diff MLP	TLR4 MyD88 comp	ABCB6 inh MLPCN	TLR9-MyD88 inh	NOD2-RIPK2 conf	NOD2 BLA counter	others
C[C@H]1CN([C@@H](C)CO)C(=O)c2cc(NC(=O)NC3CCCCC3)ccc2O[C@H]1CN(C)C(=O)Nc1ccc(C(F)(F)F)cc1	-4	i	/	103	-5	/	/	Myeloid diff=i;GFP autofluor=0
CC(C)OC(=O)NC(C)(C)COC(=O)Nc1cccc(Cl)c1	-6	i	7	97	4	/	/	Myeloid diff=i;GFP autofluor=0
C(=Cc1c[nH]c2ccccc12)c1ccc2ccccc2n1	29*	+	/	325	11	33*	47*
Cc1occc1C(=O)N/N=C/C=C/c1ccc(N(C)C)cc1	27*	i	/	114	11	37*	37*
CC(C)NC(=O)C1(C)CN(S(C)(=O)=O)CC(=O)N1C1CCN(Cc2ccccc2)CC1 (centres undefined)	-13	i	/	/	/	/	/
O=C(Nc1cnccn1)c1csc2ccccc12	33*	i	-3	90	-1	-4	-3
Cc1cc2ncc(-c3cccs3)nc2cc1C	-4	i	/	99	2	/	/
c1ccc(-c2sc3ccccc3c2-c2ccc(OCCN3CCCC3)cc2)cc1	23*	i	/	97	-21	10	-1	Myeloid diff=i;GFP autofluor=4
COc1ccccc1C(=O)N=c1sc2c(C)ccc(OC)c2n1C	2	i	/	94	1	/	/
CCCC1=[N+](CC(=O)c2ccccc2)CCn2cccc21	0	i	19	99	4	/	/	Myeloid diff=i;GFP autofluor=3
Cc1cccc(NC(=O)CSCC(=O)Nc2cc(S(=O)(=O)N3CCOCC3)ccc2OC(C)C)c1	21*	/	/	91	-1	4	-4
N/C(=N\OC(=O)c1ccc(Cl)cc1)c1ccccn1	12	i	-9	93	2	/	/
Cc1ccccc1NC(=S)NCc1ccc2c(c1)OCO2	39*	i	10	95	8	-2	-3
CCOc1ccc(S(=O)(=O)Nc2cccc(C(=O)NCCCN3CCCC3=O)c2)cc1	2	i	/	97	-10	/	/	Myeloid diff=i;GFP autofluor=0
O=c1cc(N2CCCC2)c2ccccc2o1	-3	i	-2	103	9	/	/
CCN(CC)c1ccc(C=C(c2nnnn2-c2ccc(C)cc2)c2nnnn2-c2ccc(C)cc2)cc1	22*	i	18	120	19	28*	34*	Myeloid diff=i;GFP autofluor=2
O=C(c1ccc(Cl)cc1)c1c[nH]c(C(=O)NNc2cccc(Cl)n2)c1	23*	i	8	99	5	1	2
CCN1CCN(C(=O)/C(=C/c2ccco2)NC(=O)c2ccccc2)CC1	-4	i	/	102	-10	/	/
CCCNC(=O)NC(=O)CSc1nc2ccccc2n1CC(C)C	-6	i	-12	97	2	/	/	Myeloid diff=i;GFP autofluor=0
COC(=O)c1ccc2c(c1)C(C)(C)C(/C=C/c1ccc(OC)c(OC)c1OC)=[N+]2C	26*	?	15	202	2	88*	6
Cc1cc(C)c(C)c(S(=O)(=O)NCCN2CCOCC2)c1C	2	i	/	103	-3	/	/
COc1ccc2oc(=O)c(-c3nc(C)cs3)cc2c1	8	i	-7	101	3	/	/
Cc1cn2nc(N)c3ccccc3c2n1	37*	i	-4	95	1	-4	2
CCN(CC)S(=O)(=O)c1ccc(N/N=C/c2ccc(O)cc2)nc1	40*	i	-6	88	-8	2	3	Myeloid diff=i;GFP autofluor=0
COc1ccc(-c2csc(-c3cc4ccccc4oc3=N)n2)cc1	31*	i	12	93	19	16	23*
SMILES	NOD2 RIPK2 PPI	Myeloid diff MLP	TLR4 MyD88 comp	ABCB6 inh MLPCN	TLR9-MyD88 inh	NOD2-RIPK2 conf	NOD2 BLA counter	others
O=C(NCc1ccccc1Cl)C1CCCN(S(=O)(=O)c2cccc3nsnc23)C1 (centres undefined)	-12	i	0	92	3	/	/	Myeloid diff=i;GFP autofluor=0
C=CCN1C(=O)C(O)(CC(=O)c2ccc(OC)cc2OC)c2cc(Br)ccc21 (centres undefined)	5	i	0	89	-9	/	/	Myeloid diff=i;GFP autofluor=0
COc1cccc(C2(O)CC(C(F)(F)F)=NN2C(=O)c2ccccn2)c1 (centres undefined)	5	i	2	105	-9	/	/
Cc1cccc(C)c1NC(=O)C(=O)NCCc1c[nH]c2ccccc12	-2	i	3	99	-5	/	/
Cc1ccc(-c2noc(N=O)c2NO)cc1	22*	i	/	92	/	24*	21*
CC1(C)CC(=O)C(C=Nc2ccc(C(=O)c3ccccc3)cc2N=CC2=C(O)CC(C)(C)CC2=O)=C(O)C1	27*	+	14	145	18	-3	-3	Myeloid diff=i;GFP autofluor=0
CC(C)[C@H](NC(=O)OC(C)(C)C)c1nnc(S(=O)(=O)Cc2c(F)cccc2Cl)o1	69*	/	/	100	16	70*	10
COC(=O)C12OCC34C(CC5C(C)=C(O)C(=O)CC5(C)C3C(O)C1O)OC(=O)C(OC(=O)C=C(C)C)C24 (centres undefined)	28*	/	/	91	-10	25*	-5
COc1ccc(Cc2nnc(Nc3c(C)cccc3C)o2)cc1OC	-12	i	/	90	-8	/	/
COc1cc(C=C2C(=O)C=CC2=O)ccc1O	66*	?	/	113	/	93*	30*
Cc1ccccc1CNC(=O)Nc1ccc(Cl)cc1	-1	i	/	95	-6	/	/
CCCCNc1c(-c2ccc(OC)c(Sc3ccc(OC)cc3)c2)nc2cnccn12	28*	i	/	99	19	33*	37*
N#CC(=C1C=C(Br)C(=NO)C=C1Cl)c1cccc2ccccc12	41*	i	/	102	-1	58*	30*
